Hit rate of the full screen: of about 290,000 compounds, about 11,000 (3.8%) were called active. The sample holds actives, similar compounds and a random draw of the others, so the mix is not that of the screen.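 The calls were made as follows: active = mean replicate inhibition above about 79%, with every replicate also reaching it (limit read from the data); inconclusive = only one of the two criteria met; inactive = mean below limit and not every replicate reaching it.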
molecular target: FAD-linked sulfhydryl oxidase ALR (Homo sapiens) (UniProt P55789); experiment: inhibitors of human ALR sulfhydryl oxidase, primary screen, biochemical, H2O2 detection, HRP-luminol luminescence, single point (AID 485317); conditions: purified ALR, DTT oxidation, stronger effect = higher value, concentration not given here
Sequence (P55789 whole entry, looked up): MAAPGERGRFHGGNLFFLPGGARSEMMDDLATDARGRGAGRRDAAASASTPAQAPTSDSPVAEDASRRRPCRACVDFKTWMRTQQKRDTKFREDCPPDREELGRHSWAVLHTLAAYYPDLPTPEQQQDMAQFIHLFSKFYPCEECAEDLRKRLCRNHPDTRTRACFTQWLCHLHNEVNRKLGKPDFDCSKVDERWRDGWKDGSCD

inhibition, active:
c1ccc(Nc2n[nH]nc2-c2ccccc2)cc1 100%, Cc1cc(N/N=C/c2ccccc2F)c2ccccc2n1 98.4%, Cc1cc(NC(=O)CSCc2nc(-c3cccc(Cl)c3)oc2C)no1 96.6%, Cc1cccc(NC(=O)CSC(N)=O)c1C 98.7%

inhibition, inactive:
Cc1ccc2nc(C)cc(N/N=C/c3ccc(F)cc3)c2c1 68.2%, Cc1csc(NC(=O)CSc2ccc(-c3ccc(F)cc3)nn2)n1 -12.2%, COc1cccc(CC(=O)OCC(=O)NCc2ccc3c(c2)OCO3)c1 -0.907%, Cc1c(O)c(C)c2c(c1O)C(=O)C[C@@H](c1ccccc1)O2 2.46%, Cn1c(SCC(=O)N2CCOCC2)nnc1-c1ccc(NC(=O)c2ccccc2F)cc1 -5.97%, O=c1c2ccccc2ccc2ccc(P(=O)(O)O)cc12 -13.1%, FC(F)(F)c1nc2ccccc2nc1N/N=C/c1ccc(Cl)cc1 -14.4%, COc1ccc(CNC(=O)COC(=O)C(CCSC)N2C(=O)c3ccccc3C2=O)cc1 (centres undefined) -2.44%, Cn1nnnc1SCC(=O)Nc1cccc(S(=O)(=O)N2CCCCC2)c1 -1.39%, CCCCNc1c(-c2ccc(OC)c(Sc3ccc(OC)cc3)c2)nc2ccc(Cl)cn12 -8.2%, CCOC(=O)c1sc2nc(C)[nH]c(=O)c2c1C -7.28%, CC(=O)C1=C(O)C(=O)N(c2cccnc2)C1c1ccc([N+](=O)[O-])cc1 (centres undefined) 36.6%, CCN(CC(=O)NCc1cccs1)C(=O)c1ccc(OC)c(S(=O)(=O)N2CCOCC2)c1 -4.54%, C=CCSc1nnc2c(n1)-c1cccc3cccc-2c13 9.81%, COc1ccccc1NC(=O)C(C)OC(=O)c1ccc(-n2cnnn2)cc1 (centres undefined) 7.2%, COCCN(C(=O)CC1CCCCC1)c1c(N)n(CC(C)C)c(=O)[nH]c1=O -3.39%, O=C(c1cc(-c2ccc(F)cc2)on1)N1CCN(c2ccc(F)cc2)CC1 1.89%, CCC1S/C(=N/N=C/c2ccco2)NC1=O (centres undefined) -6.96%, CC(=O)Nc1ccc(NC(=O)C(C)OC(=O)C2CC(=O)N(CCc3ccccc3)C2)cc1 (centres undefined) -1.82%, Cc1ccc(C)c(NC(=O)CN(C)C(=O)COc2ccc3ccccc3c2)c1 -13.6%

Source: PubChem BioAssay AID485317 (Broad Institute, 2010)
